Compound activity as filed in PubChem.
In the library only some 8% were active in any assay of this set; here they are far more common.
HCV inh: inhibitors of hepatitis C virus infection | Huh7.5.1 HCVcc-Cre infection, luciferase reporter, 44 h | Potency, µM (top dose mostly 41.8 µM), inactives show at the highest dose activity change, negative = inhibition, actives largely listed as inhibitors | 340,000 compounds, 3.4% hits; active means well fitted inhibition curve with a large enough effect; inconclusive means small, poorly fitted or top-dose-only effect, or another doubt; inactive means no such curve, though single readings can be large or run the other way; further: potency means the concentration at half of the fitted maximal effect; on the % scale 0 is the no-effect control and ±100 the full control effect
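A cell-based infection assay in which seeded cells (1,000 per well) receive test compound after 4 h, are inoculated with HCVcc-Cre at approximately 0.5 moi, and are incubated 44 h before luminescence detection.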
HCMV antiviral: human cytomegalovirus inhibition | 410,000 compounds, 4.5% hits | HFF cells, HCMV-luciferase reporter, 72 h; hits give low values | activity change, negative = inhibition, % at 57.5 µM | AID 1259415; in the data active means activity change below about -60%; inconclusive means no clear call, values can overlap the other calls; inactive means above about -39%; further: on the % scale 0 is the no-effect control and ±100 the full control effect
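HFF cells seeded 16 h at 37C, treated with compounds, infected with luciferase-reporter HCMV at MOI 1 PFU/cell; luciferase read at 72 h post infection, normalized to buffer-only and Salinomycin controls.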
FMDV antiviral: blocks foot and mouth disease virus; FMDV antiviral cell-based qHTS; Potency, µM (series often up to 57.9 µM), inactives show at the highest dose activity change, negative = inhibition, hits mostly inhibitors; 410,000 compounds, 1.2% hits; calls by dose curve; tested in HEK293T cells; further: read-out not given here; potency means the concentration at half of the fitted maximal effect; on the % scale 0 is the no-effect control and ±100 the full control effect; nearly all actives have a fitted effect of over 45% in size
Marburg entry inh: Marburg virus entry inhibition. Marburg virus pseudotyped entry inhibition, cell reporter. Potency, µM (doses to about 37.8 µM), for inactives: top-dose activity change, negative = inhibition, most hits filed as inhibitors. 300,000 compounds, 1.8% hits; calls by dose curve; tested in HEK293 cells; further: potency means the concentration at half of the fitted maximal effect; on the % scale 0 is the no-effect control and ±100 the full control effect
LASV entry inh: inhibitors of Lassa virus binding or cell entry; 300,000 compounds, 1.2% hits; Potency, µM (top dose mostly 37.9 µM), inactives show top-dose activity change, negative = inhibition, actives largely listed as inhibitors; Lassa virus pseudotype entry inhibition, cell reporter; calls by dose curve; tested in HEK293 cells; further: potency means the concentration at half of the fitted maximal effect; on the % scale 0 is the no-effect control and ±100 the full control effect; nearly all actives have a fitted effect of over 50% in size
SARS PLP yeast: inhibitors of SARS-CoV papain-like protease in yeast. S. cerevisiae expressing SARS-CoV PLpro, growth rescue. Potency, µM (top dose mostly 32.9 µM), inactives show at the top dose activity, positive = growth rescue, most hits filed as activators. 330,000 compounds, 0.19% hits; calls by dose curve; further: potency means the concentration at half of the fitted maximal effect; 0% is about no effect; nearly all actives have a fitted effect of over 55% in size
* marks the source's active call; other numbers are inactive results; ? = inconclusive; nt = no result shown; [ ] = remark or other dose.

SMILES | HCV inh | HCMV antiviral | FMDV antiviral | Marburg entry inh | LASV entry inh | SARS PLP yeast
Cc1cccn2c(Nc3ccccc3)c(-c3cccs3)nc12 | nt | -61* | -7% | -11%[46.1 µM] | 21%[46.1 µM] | nt
COc1ccccc1C(=O)NC(=S)Nc1ccc(N2CCN(C(=O)c3ccco3)CC2)cc1 | 32µM* | 13 | ? | nt | nt | 0%
Cc1ccc(S(=O)(=O)CC(CN2CCCCC2)N2CCCCC2)cc1 (centres undefined) | 16µM* | -99* | 28µM* | 10%[46.1 µM] | 15% | -1%
CCOc1ccccc1C(=O)Nc1nnc(CC)s1 | 11µM* | 33 | 6% | nt | nt | 19%
O=C1C(=O)N(CCS(=O)(=O)c2ccccc2)c2ccc(Cl)cc21 | 16% | -38 | -5% | nt | nt | -6%
CCCC(=O)Nc1ccc(C(=O)Nc2cccc(OC)c2)cc1 | -22% | -74* | 46% | 13% | 0% | -16%
Cc1cccc(-c2nc3c4ccccc4nc(NCc4ccccc4Cl)n3n2)c1 | nt | 98 | 26% | 11%[46.1 µM] | nt | nt
Cc1cccc(C)c1NC(=S)NCCSc1ccc(Cl)cc1 | 10µM* | ? | 1% | ? | ? | -14%
CCc1ccc(-c2nn(CC(=O)NCc3ccccc3)c3c2cnc2ccc(C)cc23)cc1 | nt | 4 | 4% | nt | -3%[46.1 µM] | nt
CC(C)(C)n1nnnc1C(c1cccs1)N(Cc1cccnc1)Cc1ccccc1Cl (centres undefined) | 10µM* | -20 | -14% | ? | 1% | ?
CCN(CC)c1ccc2cc(NC(=O)CCC(=O)O)c(=O)oc2c1 | 4% | -66* | nt | 1.8µM* | ? | 1%
CCCCCn1c(CCCNC(=O)c2ccc(Cl)cc2)nc2ccccc21 | nt | -2 | -22% | ? | 1%[46.1 µM] | nt
Cc1cc(=O)n2nc(N(C)CC(=O)NCc3ccccc3C)sc2n1 | nt | 4 | -23% | 22%[46.1 µM] | 11%[46.1 µM] | nt
N#Cc1nc(Cc2ccccc2)oc1N1CCN(c2ccccc2)CC1 | 1% | -18 | nt | ? | ? | -14%
COc1ccc(CSCC(=O)N/N=C/c2ccccc2O)cc1 | 8.9µM* | -14 | 10% | ? | ? | -2%
O=S(=O)(N1CCCCC1)N1CCN(CC(O)COc2ccc3cc(Br)ccc3c2)CC1 (centres undefined) | ? | ? | ? | -21% | -28% | -20%
O=C(CSc1nnc(-c2ccccc2Cl)o1)N1CCCC1 | -21% | 15 | 40% | ? | 2.8µM* | -1%
O=C(c1cccc(Cl)c1)n1nc(-c2cccnc2)nc1NCc1ccccc1 | nt | 8 | 2% | 5%[46.1 µM] | ? | nt
CCSc1nnc(-c2cccc(S(=O)(=O)N(C)C)c2)n1-c1cc(OC)ccc1OC | ? | 20 | -12% | -8% | ? | 1%
COc1ccc(N(CC(=O)Nc2ccc3c(c2)OCCO3)S(=O)(=O)c2c(C)nn(C)c2C)cc1 | 4% | 3 | 0% | -8% | nt | -12%
Cn1c(=O)n(C)c2cc([N+](=O)[O-])c(N3CCN(S(=O)(=O)c4ccc(C(C)(C)C)cc4)CC3)cc21 | 14µM* | -94* | nt | ? | ? | 0%
COc1ccc(C(=O)C(CCC(CNC(C)(C)C)C(=O)c2ccc(OC)cc2)CNC(C)(C)C)cc1 (centres undefined) | ? | -98* | ? | 2.1µM* | 4µM* | -33%
COc1ccccc1NC(=O)c1cc2n(n1)C(C(F)(F)F)CC(c1ccc3c(c1)OCO3)N2 (centres undefined) | ? | -25 | 0% | ? | ? | -6%
CCc1ccccc1NC(=O)Cn1c(=O)n(CCc2ccccc2)c(=O)c2sc3ccccc3c21 | nt | -6 | -15% | -6%[46.1 µM] | -13%[46.1 µM] | nt
COc1cccc(-n2cc(C(=O)Nc3cccc(C(F)(F)F)c3)c3ccccc3c2=O)c1 | nt | -39 | -9% | nt | -2%[46.1 µM] | nt
SMILES | HCV inh | HCMV antiviral | FMDV antiviral | Marburg entry inh | LASV entry inh | SARS PLP yeast
Cc1ccc2c(c1)N(CC(=O)NCCCN1CCN(C)CC1)C(=O)CO2 | 15% | -69* | -3% | -9%[46.1 µM] | ? | -3%
CC(=O)Nc1c(Cl)cc2c(c1Cl)C(=O)c1ccccc1-2 | 11µM* | -39 | 17% | -9% | ? | nt
CC(c1nnnn1C(C)(C)C)N(Cc1cccnc1)Cc1ccccc1Cl (centres undefined) | ? | -11 | ? | ? | -4% | -9%
CN1CCc2c(sc3c2C(=O)NC(c2ccc(C(C)(C)C)cc2)N3)C1 (centres undefined) | nt | 10 | -6% | 7%[46.1 µM] | 14%[46.1 µM] | nt
O=C(Cn1ccccc1=S)c1ccc(Cl)c(Cl)c1 | -7% | ? | -18% | 5%[46.1 µM] | -2% | nt
Cc1cccc(N(CC(O)CON=C2c3ccccc3-c3ccccc32)S(C)(=O)=O)c1 (centres undefined) | ? | ? | nt | 23µM* | -4% | -22%
CN(C)c1ccc(CNC2CC(C)(C)NC(C)(C)C2)cc1 | ? | 20 | 11% | ? | 12µM* | -2%
O=C(Nc1nc(NC(=O)c2ccco2)n(-c2ccccc2)n1)c1ccccc1 | ? | -100* | nt | ? | ? | -5%
CSc1ncc2c(n1)-c1cc(C)ccc1SC2 | 8.9µM* | -98* | -10% | ? | -11% | 8%
CCC(C)NC(=O)c1nn(-c2ccc(C)cc2)nc1CO (centres undefined) | nt | 44 | 7% | ? | 16%[46.1 µM] | nt
COc1ccc(S(=O)(=O)N2CCN(C(=S)NCCc3ccccc3)CC2)cc1 | nt | -1 | 14% | ? | -13% | -9%
CCOc1ccc(C(=O)N2CCC(c3nc4ccccc4o3)CC2)cc1 | nt | 5 | -13% | -17%[46.1 µM] | -5%[46.1 µM] | nt
COc1ccc(NC(=O)c2cc(-c3cc(C)cs3)[nH]n2)cc1OC | nt | 0 | 3% | nt | nt | nt
CCOC(=O)c1c(NC(=S)Nc2ccccc2)sc(C)c1C | 2% | -21 | nt | 3% | -9% | -2%
CCOC(=O)c1ccc(N=c2sc(C(=O)OC)cc(=O)n2Cc2ccc3c(c2)OCO3)cc1 | -15% | -14 | ? | -1% | nt | 8%
Cc1ccc(C(=O)CSc2nc3ccccc3o2)cc1 | -26% | -61* | nt | 14% | 35% | -5%
O=C(c1ccc2c(c1)CCN2S(=O)(=O)c1ccc(Cl)cc1)N1CCN(c2ccc(F)cc2)CC1 | nt | ? | -27% | -2%[46.1 µM] | -11%[46.1 µM] | nt
COc1cc(NC(=O)C2CCN(S(=O)(=O)c3ccc4c(c3)oc(=O)n4C)CC2)cc(OC)c1 | nt | -15 | -15% | -15%[46.1 µM] | 1%[46.1 µM] | nt
Cc1ccc(S(=O)(=O)Nc2cc3c(cc2C)n(C)c(=O)c(=O)n3C)c(C)c1 | nt | ? | 16% | nt | 12%[46.1 µM] | nt
CCOc1ccc(C(=O)N[C@H](C(=O)Nc2ccc(OC)c(S(=O)(=O)N3CCOCC3)c2)C(C)C)cc1 | -19% | -26 | -1% | nt | nt | 1%
COc1ccc(OC)c(C2C(C(=O)Nc3ccc(C)cc3)=C(C)Nc3nnnn32)c1 (centres undefined) | nt | -27 | -1% | nt | 30%[46.1 µM] | nt
CC(C)CCNC(=O)C(=O)Nc1c2c(nn1-c1ccc(Cl)cc1)CSC2 | nt | -15 | -2% | nt | -13%[46.1 µM] | nt
O=C(CCC(=O)N1CCSc2ccccc21)NCc1ccccc1Cl | nt | -62* | -14% | -16%[46.1 µM] | nt | nt
CCS(=O)(=O)N1CCc2cc(C(=O)Nc3cc([N+](=O)[O-])ccc3C)ccc21 | nt | -9 | ? | 7%[46.1 µM] | 0%[46.1 µM] | nt
